In PubChem BioAssay (NCATS):
Values without a mark were called inactive. Records with an inconclusive call do not appear. Activity calls are given as the source filed them. Calls follow the shape of the dose curve; as a rule, active = well fitted curve in the direction sought with a large enough effect; inconclusive = small, poorly fitted or top-dose-only effect, or another doubt; inactive = no such curve, though single readings can be large; an effect the other way counts as inactive or inconclusive.

Key:
[1] = Primary redox qHTS assay for identification of artifact compounds. (AID 1845223)
Summary of the method: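 Amplex Red (25 uM) and HRP (250 mU/mL) in HBSS, with compounds for 15 min, then 250 uM DTT for 30 min, room temperature, dark. Fluorescence 525/598 nm read; normalized to DMSO and 10 uM DA3003; Hill fit.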

[2] = Quantitative High-Throughput drug screen in 47 multiple myeloma cell lines against the NCATS MIPE library collection: FR4_PLB cell viability assay (AID 1918924; also: nearly all actives have a fitted effect of over 35% in size; also: potency is read from the fitted curve at half-maximal effect)
Summary of the method: (§1)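 Luminescent ATP measurement with CellTiter-Glo gives viability, scaled between DMSO-only wells (100%) and media-only wells (0%). Cells, 500 per well, faced library compounds for 48 hours at 37C.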

[3] = Quantitative High-Throughput drug screen in 47 multiple myeloma cell lines against the NCATS MIPE library collection: Delta47_JCRB cell viability assay (AID 1918925; also: nearly all actives have a fitted effect of over 45% in size; also: potency is read from the fitted curve at half-maximal effect)
Summary of the method: (§2)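 Viability readout: CellTiter-Glo luminescence following 5 min room-temperature incubation with reagent. Prior exposure: 48 h, 37C, humidified 5% CO2, 500 cells per well.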

[4] = Quantitative High-Throughput drug screen in 47 multiple myeloma cell lines against the NCATS MIPE library collection: EJM_DSMZ cell viability assay (AID 1918926; also: nearly all actives have a fitted effect of over 30% in size; also: potency is read from the fitted curve at half-maximal effect)
Summary of the method: as §2

[5] = Quantitative High-Throughput drug screen in 47 multiple myeloma cell lines against the NCATS MIPE library collection: AMO1_DSMZ cell viability assay (AID 1918927; also: nearly all actives have a fitted effect of over 30% in size; also: potency is read from the fitted curve at half-maximal effect)
Summary of the method: as §2

[6] = Quantitative High-Throughput drug screen in 47 multiple myeloma cell lines against the NCATS MIPE library collection: ARP1_JJKsccF8 cell viability assay (AID 1918928; also: nearly all actives have a fitted effect of over 40% in size; also: potency is read from the fitted curve at half-maximal effect)
Summary of the method: (§3)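 Here, 48 h treatment with MIPE 4.0 agents at 37 °C preceded an ATP luminescence read. Plating density was 500 cells per well.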

[7] = Quantitative High-Throughput drug screen in 47 multiple myeloma cell lines against the NCATS MIPE library collection: Karpas620_DSMZ cell viability assay (AID 1918959); also: nearly all actives have a fitted effect of over 30% in size; also: potency is read from the fitted curve at half-maximal effect
Summary of the method: as §1

[8] = Quantitative High-Throughput drug screen in 47 multiple myeloma cell lines against the NCATS MIPE library collection: KHM11_PLB cell viability assay (AID 1918962); also: nearly all actives have a fitted effect of over 35% in size; also: potency is read from the fitted curve at half-maximal effect
Summary of the method: as §1

[9] = Quantitative High-Throughput drug screen in 47 multiple myeloma cell lines against the NCATS MIPE library collection: JIM3_ECACC cell viability assay (AID 1918963; also: nearly all actives have a fitted effect of over 35% in size; also: potency is read from the fitted curve at half-maximal effect)
Summary of the method: as §1

[10] = Quantitative High-Throughput drug screen in 47 multiple myeloma cell lines against the NCATS MIPE library collection: JIM1_ECACC cell viability assay (AID 1918964; also: potency is read from the fitted curve at half-maximal effect)
Summary of the method: as §2

[11] = Quantitative High-Throughput drug screen in 47 multiple myeloma cell lines against the NCATS MIPE library collection: INA6_PLB cell viability assay (AID 1918965; also: nearly all actives have a fitted effect of over 55% in size; also: potency is read from the fitted curve at half-maximal effect)
Summary of the method: (§4)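 Steps: seed 500 cells per well; pin-transfer MIPE 4.0 library; incubate 48 h at 37C, 5% CO2, humidified; add CellTiter-Glo, 5 min room temperature; read luminescence.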

[12] = Quantitative High-Throughput drug screen in 47 multiple myeloma cell lines against the NCATS MIPE library collection: Karpas25_ECACC cell viability assay (AID 1918968; also: nearly all actives have a fitted effect of over 35% in size; also: potency is read from the fitted curve at half-maximal effect)
Summary of the method: as §2

[13] = Quantitative High-Throughput drug screen in 47 multiple myeloma cell lines against the NCATS MIPE library collection: KMS27_JCRB cell viability assay (AID 1918970); conditions: KMS27 myeloma cells, CellTiter-Glo ATP viability, 48 h; viability (% of DMSO): at 45.8 µM (top of the series); also: nearly all actives have a fitted effect of over 30% in size; also: potency is read from the fitted curve at half-maximal effect
Summary of the method: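 ATP-based viability (CellTiter-Glo luminescence) is measured in cells treated 48 h with approved and investigational drugs at 37 °C. Controls are DMSO-only wells for full viability and media-only wells for none.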

[14] = Quantitative High-Throughput drug screen in 47 multiple myeloma cell lines against the NCATS MIPE library collection: KMS12BM_JCRB cell viability assay (AID 1918971); also: nearly all actives have a fitted effect of over 35% in size; also: potency is read from the fitted curve at half-maximal effect
Summary of the method: as §4

[15] = tested on: Nanoluciferase (engineered Oplophorus gracilirostris luciferase); assay: Primary Nanoluciferase (NLuc) qHTS assay for identification of artifact compounds. (AID 1845222);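 also: NLuc secreted into diluted conditioned medium of S16 cells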
Summary of the method: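 NLuc from S16 cell medium (1:55) plus test compounds, 15 min, room temperature. Luminescence after Nano-Glo (1:100) addition, 5 min.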

[16] = Quantitative High-Throughput drug screen in 47 multiple myeloma cell lines against the NCATS MIPE library collection: ARD_JJKsccE7 cell viability assay (AID 1918929; also: potency is read from the fitted curve at half-maximal effect)
Summary of the method: as §2

[17] = Quantitative High-Throughput drug screen in 47 multiple myeloma cell lines against the NCATS MIPE library collection: KMM1_JCRB cell viability assay (AID 1918960); also: nearly all actives have a fitted effect of over 30% in size; also: potency is read from the fitted curve at half-maximal effect
Summary of the method: as §3

[18] = Quantitative High-Throughput drug screen in 47 multiple myeloma cell lines against the NCATS MIPE library collection: JJN3_DSMZ cell viability assay (AID 1918966; also: potency is read from the fitted curve at half-maximal effect; nearly all actives have a fitted effect of over 50% in size)
Summary of the method: as §2

[19] = Quantitative High-Throughput drug screen in 47 multiple myeloma cell lines against the NCATS MIPE library collection: H1112_PLB cell viability assay (AID 1918967; also: nearly all actives have a fitted effect of over 30% in size; also: potency is read from the fitted curve at half-maximal effect)
Summary of the method: as §2

[20] = Quantitative High-Throughput drug screen in 47 multiple myeloma cell lines against the NCATS MIPE library collection: Karpas417_ECACC cell viability assay (AID 1918961); conditions: Karpas417 myeloma viability, CellTiter-Glo ATP luminescence, 48 h; viability (% of DMSO): at 45.8 µM (top of the series); also: potency is read from the fitted curve at half-maximal effect
Summary of the method: as §4

SMILES	outcome [1]	Potency [2]	Potency [3]	Potency [4]	Potency [5]	Potency [6]	Potency [7]	Potency [8]	Potency [9]	Potency [10]	Potency [11]	Potency [12]	Potency [13]	Potency [14]	Potency [15]	Potency [16]	Potency [17]	Potency [18]	Potency [19]	Potency [20]
NC(=O)c1noc([C@H](CCCC2CCCCC2)CC(=O)NO)n1	inactive	6.62 µM (active)	9.35 µM (active)	14.8 µM (active)	4.18 µM (active)	14.8 µM (active)	7.43 µM (active)	20.9 µM (active)	23.5 µM (active)	5.9 µM (active)	14.8 µM (active)	14.8 µM (active)	7.43 µM (active)	7.43 µM (active)						
Nc1ncnc2c1c(-c1cccc(OCc3ccccc3)c1)cn2C1CC(CN2CCC2)C1 (stereo not drawn)		16.6 µM (active)	0.372 µM (active)		14.8 µM (active)		2.96 µM (active)		0.332 µM (active)	0.469 µM (active)	20.9 µM (active)	1.18 µM (active)	1.87 µM (active)		inactive	2.96 µM (active)	0.372 µM (active)	4.69 µM (active)		
Cc1ccccc1C(C(=O)NC1CCCCC1)N(C(=O)CNc1ccc(C#N)cc1)c1cccc(F)c1 (stereo not drawn)	inactive						inactive		inactive		inactive	inactive		2.96 µM (active)	inactive	inactive	inactive		inactive	
O=C(c1ccc(C(=O)N2CCC(N3CCCC3)CC2)c(Nc2ccccc2)c1)N1CCC(N2CCCC2)CC1		inactive	inactive		inactive	5.26 µM (active)	inactive	inactive	inactive			inactive	inactive		inactive	inactive	inactive		inactive	
O=c1[nH]nc(OCCCc2ccc(Cl)cc2)c(NCc2cccnc2)c1Br	inactive	16.6 µM (active)	4.18 µM (active)	18.7 µM (active)	7.43 µM (active)	18.7 µM (active)	10.5 µM (active)	2.96 µM (active)	8.33 µM (active)	8.33 µM (active)	4.69 µM (active)	6.62 µM (active)	7.43 µM (active)	18.7 µM (active)			18.7 µM (active)	20.9 µM (active)	10.5 µM (active)	4.69 µM (active)
NC(N)=Nc1nc(CSCCC(N)=NS(N)(=O)=O)cs1		inactive	10.5 µM (active)	23.5 µM (active)		inactive					11.8 µM (active)	11.8 µM (active)		inactive		inactive	inactive		16.6 µM (active)	
N=C1SC(=Cc2ccc(-c3ccc4c(c3)C(=O)NC4=O)o2)C(=O)N1c1ccc(Br)cc1		3.32 µM (active)	inactive	4.18 µM (active)	inactive	3.32 µM (active)	inactive			inactive			inactive	4.18 µM (active)				2.96 µM (active)	inactive	
CCC(c1ccc(O)cc1)C(CC)c1ccc(O)cc1 (stereo not drawn)		5.26 µM (active)	0.0026 µM (active)	0.935 µM (active)		7.43 µM (active)	inactive		inactive		inactive					inactive	inactive		8.33 µM (active)	
CN(C)S(=O)(=O)c1ccc2c(c1)C(=Cc1cc3c([nH]1)CCCC3)C(=O)N2		2.35 µM (active)	2.96 µM (active)	4.69 µM (active)			1.87 µM (active)		11.8 µM (active)		3.72 µM (active)	16.6 µM (active)	3.32 µM (active)	8.33 µM (active)		8.33 µM (active)	inactive	4.69 µM (active)		1.32 µM (active)
O=C(O)C1=CC(O)C(O)[C@H](O)C1 (stereo partly drawn)		inactive	inactive	inactive	inactive		inactive		inactive		inactive	inactive	inactive	inactive		inactive	inactive		inactive	
Cc1[nH]c(C=C2C(=O)Nc3ccc(S(=O)(=O)N(C)c4cccc(Cl)c4)cc32)c(C)c1C(=O)N1CCN(C)CC1		26.4 µM (active)	14.8 µM (active)		5.9 µM (active)	23.5 µM (active)	9.35 µM (active)		20.9 µM (active)	9.35 µM (active)	11.8 µM (active)	7.43 µM (active)	5.9 µM (active)	26.4 µM (active)		6.62 µM (active)	6.62 µM (active)	20.9 µM (active)		3.72 µM (active)
COc1cc(F)c(C(C)C)cc1-c1ccc(C(F)(F)F)cc1CN1C(=O)O[C@H](c2cc(C(F)(F)F)cc(C(F)(F)F)c2)[C@@H]1C		inactive	inactive	inactive	inactive		inactive		inactive	inactive		inactive	inactive	3.32 µM (active)		inactive	inactive		inactive	
